The campaign covered roughly 5,500 compounds. About 2,000 (36%) were called active. Not shown: some 18% with an inconclusive outcome. No stated cut-off is given here; in the data, active means normalized growth mostly below about 0.91 (no sharp cut-off); inconclusive means no clear call, values can overlap the other calls; inactive means mostly above about 0.92. This is one part of the list.
Test: chemical genetic growth profiling, strain panel (AID 1159580);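 further: tested at 20 µM; growth read once vehicle control cultures reached saturation at 30 °C; 1 = growth at the plate median or of vehicle wells; lower values mean less growth of the strain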
Conditions: S. cerevisiae deletion strains, growth OD

Measured: normalized growth

CC(=O)OC1C(=O)C2(C)C(O)CC3OCC3(OC(C)=O)C2C(OC(=O)c2ccccc2)C2(O)CC(OC(=O)C(O)C(NC(=O)c3ccccc3)c3ccccc3)C(C)=C1C2(C)C (stereo unspecified)
inactive: locus YCL061C, strain MRC1 (second series), active compounds read low 0.996 | locus YDR363W, strain ESC2, active compounds read low 0.984 | locus YER002W, strain NOP16, active compounds read low 1 | locus YMR307W, strain GAS1, active compounds read low 0.975 | locus YNL128W, strain TEP1, active compounds read low 1 | locus YNL197C, strain WHI3, active compounds read low 0.981 | locus YNL224C, strain SQS1, active compounds read low 1.03 | locus YPL241C, strain CIN2, active compounds read low 0.995

CC(=O)O[C@H]1C(=O)[C@@]2(C)C([C@H](OC(=O)c3ccccc3)[C@]3(O)C[C@H](O)C(C)=C1C3(C)C)[C@]1(OC(C)=O)CO[C@@H]1C[C@@H]2O (stereo partly specified)
inactive: locus YAL021C, strain ccr4, active compounds read low 0.974 | locus YAL026C, strain drs2, active compounds read low 0.983 | locus YAL030W, strain snc1, active compounds read low 1 | locus YBL061C, strain skt5, active compounds read low 1.02 | locus YBR009C, strain hhf1, active compounds read low 0.986 | locus YBR023C, strain chs3, active compounds read low 0.998 | locus YBR171W, strain sec66, active compounds read low 1 | locus YBR231C, strain swc5, active compounds read low 1 | locus YBR279W, strain paf1, active compounds read low 0.999 | locus YCL011C, strain gbp2, active compounds read low 1 | locus YCL016C, strain dcc1, active compounds read low 1.01 | locus YCL069W, strain vba3, active compounds read low 0.98 | locus YCR088W, strain abp1, active compounds read low 0.986 | locus YDL005C, strain med2, active compounds read low 1 | locus YDL040C, strain nat1, active compounds read low 0.999 | locus YDR001C, strain nth1, active compounds read low 0.99 | locus YDR069C, strain doa4, active compounds read low 1.02 | locus YDR137W, strain rgp1, active compounds read low 1.05 | locus YDR159W, strain sac3, active compounds read low 1.01 | locus YDR195W, strain ref2 0.946 | locus YDR297W, strain sur2, active compounds read low 0.977 | locus YDR334W, strain swr1, active compounds read low 0.969 | locus YDR335W, strain msn5, active compounds read low 0.993 | locus YDR392W, strain spt3, active compounds read low 0.985 | locus YEL003W, strain gim4, active compounds read low 0.991 | locus YEL037C, strain rad23, active compounds read low 0.983 | locus YEL061C, strain CIN8 (second series), active compounds read low 0.981 | locus YER015W, strain faa2, active compounds read low 1 | locus YER016W, strain bim1, active compounds read low 1.01 | locus YER111C, strain swi4, active compounds read low 1 | locus YER155C, strain BEM2 (second series), active compounds read low 1.01 | locus YFR010W, strain ubp6, active compounds read low 0.985 | locus YGL167C, strain pmr1, active compounds read low 1 | locus YGL173C, strain kem1, active compounds read low 0.998 | locus YGL227W, strain vid30, active compounds read low 0.992 | locus YGL240W, strain doc1, active compounds read low 1 | locus YGL253W, strain hxk2, active compounds read low 0.99 | locus YHR013C, strain ard1, active compounds read low 1 | locus YHR027C, strain rpn1, active compounds read low 1 | locus YHR030C, strain SLT2, active compounds read low 0.988 | locus YHR079C, strain IRE1, active compounds read low 0.995 | locus YHR142W, strain chs7, active compounds read low 0.984 | locus YJL092W, strain hpr5, active compounds read low 0.998 | locus YJL095W, strain BCK1 (second series), active compounds read low 0.995 | locus YJL095W, strain BCK1, active compounds read low 0.995 | locus YJL115W, strain asf1, active compounds read low 0.973 | locus YJL129C, strain trk1, active compounds read low 0.982 | locus YJL154C, strain vps35, active compounds read low 0.98 | locus YJL164C, strain tpk1, active compounds read low 1 | locus YJL166W, strain qcr8, active compounds read low 1 | locus YJR066W, strain TOR1, active compounds read low 0.94 | locus YKL160W, strain elf1, active compounds read low 1.01 | locus YKR026C, strain gcn3, active compounds read low 0.985 | locus YKR091W, strain srl3, active compounds read low 1.01 | locus YLL001W, strain dnm1, active compounds read low 1 | locus YLL026W, active compounds read low 0.999 | locus YLL041C, strain sdh2, active compounds read low 0.985 | locus YLR027C, strain aat2, active compounds read low 0.988 | locus YLR113W, strain HOG1, active compounds read low 1.01 | locus YLR221C, strain rsa3, active compounds read low 0.994 | locus YLR258W, strain gsy2, active compounds read low 0.999 | locus YLR262C, strain YPT6 (second series), active compounds read low 1 | locus YLR320W, strain mms22, active compounds read low 1.01 | locus YLR342W, strain FKS1, active compounds read low 1.01 | locus YLR357W, strain rsc2, active compounds read low 0.968 | locus YLR370C, strain arc18, active compounds read low 0.984 | locus YLR384C, strain iki3, active compounds read low 0.981 | locus YML120C, strain ndi1, active compounds read low 1.01 | locus YMR058W, strain fet3, active compounds read low 0.99 | locus YMR125W, strain sto1, active compounds read low 0.993 | locus YMR129W, active compounds read low 0.988 | locus YMR205C, strain PFK2, active compounds read low 0.989 | locus YMR231W, strain pep5, active compounds read low 1 | locus YNL071W, strain lat1, active compounds read low 0.979 | locus YNL183C, strain NPR1, active compounds read low 0.953 | locus YNL209W, strain ssb2, active compounds read low 0.987 | locus YNL248C, strain rpa49, active compounds read low 0.974 | locus YNL322C, strain KRE1 (second series), active compounds read low 1.01 | locus YNR049C, strain mso1, active compounds read low 1.01 | locus YOR001W, strain rrp6, active compounds read low 0.982 | locus YOR070C, strain gyp1, active compounds read low 0.987 | locus YOR080W, strain dia2, active compounds read low 0.993 | locus YOR083W, strain WHI5, active compounds read low 1.01 | locus YOR106W, strain vam3, active compounds read low 1.01 | locus YOR231W, strain MKK1, active compounds read low 0.973 | locus YOR265W, strain rbl2, active compounds read low 0.969 | locus YOR270C, strain vph1, active compounds read low 0.888 | locus YOR290C, strain snf2, active compounds read low 1.02 | locus YPL051W, strain arl3, active compounds read low 1.01 | locus YPL078C, strain atp4, active compounds read low 0.996 | locus YPL106C, strain sse1, active compounds read low 0.987 | locus YPL240C, strain hsp82, active compounds read low 0.995 | locus YPL256C, strain CLN2, active compounds read low 0.966

From PubChem BioAssay AID1159580 (chemical genetic matrix, 2015)
